In article PMC4336329 (PLoS ONE, 2015):
Hit rate of the full screen: of about 310,000 compounds, about 14,000 (4.5%) showed an effect of 50% or more. The effect is printed as a negative number. For the sample, strong results were picked, then their nearest neighbours and some compounds at random.

target: human ether-à-go-go-related gene (hERG) potassium channel (human, UniProt Q12809); experiment: primary screen, population patch clamp on CHO cells stably expressing hERG; higher = less effect of the substance
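Also: peak tail current of the secondary pulse compared with the same well before compound.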

human ether-à-go-go-related gene (hERG) potassium channel, sequence (Q12809 whole entry, looked up): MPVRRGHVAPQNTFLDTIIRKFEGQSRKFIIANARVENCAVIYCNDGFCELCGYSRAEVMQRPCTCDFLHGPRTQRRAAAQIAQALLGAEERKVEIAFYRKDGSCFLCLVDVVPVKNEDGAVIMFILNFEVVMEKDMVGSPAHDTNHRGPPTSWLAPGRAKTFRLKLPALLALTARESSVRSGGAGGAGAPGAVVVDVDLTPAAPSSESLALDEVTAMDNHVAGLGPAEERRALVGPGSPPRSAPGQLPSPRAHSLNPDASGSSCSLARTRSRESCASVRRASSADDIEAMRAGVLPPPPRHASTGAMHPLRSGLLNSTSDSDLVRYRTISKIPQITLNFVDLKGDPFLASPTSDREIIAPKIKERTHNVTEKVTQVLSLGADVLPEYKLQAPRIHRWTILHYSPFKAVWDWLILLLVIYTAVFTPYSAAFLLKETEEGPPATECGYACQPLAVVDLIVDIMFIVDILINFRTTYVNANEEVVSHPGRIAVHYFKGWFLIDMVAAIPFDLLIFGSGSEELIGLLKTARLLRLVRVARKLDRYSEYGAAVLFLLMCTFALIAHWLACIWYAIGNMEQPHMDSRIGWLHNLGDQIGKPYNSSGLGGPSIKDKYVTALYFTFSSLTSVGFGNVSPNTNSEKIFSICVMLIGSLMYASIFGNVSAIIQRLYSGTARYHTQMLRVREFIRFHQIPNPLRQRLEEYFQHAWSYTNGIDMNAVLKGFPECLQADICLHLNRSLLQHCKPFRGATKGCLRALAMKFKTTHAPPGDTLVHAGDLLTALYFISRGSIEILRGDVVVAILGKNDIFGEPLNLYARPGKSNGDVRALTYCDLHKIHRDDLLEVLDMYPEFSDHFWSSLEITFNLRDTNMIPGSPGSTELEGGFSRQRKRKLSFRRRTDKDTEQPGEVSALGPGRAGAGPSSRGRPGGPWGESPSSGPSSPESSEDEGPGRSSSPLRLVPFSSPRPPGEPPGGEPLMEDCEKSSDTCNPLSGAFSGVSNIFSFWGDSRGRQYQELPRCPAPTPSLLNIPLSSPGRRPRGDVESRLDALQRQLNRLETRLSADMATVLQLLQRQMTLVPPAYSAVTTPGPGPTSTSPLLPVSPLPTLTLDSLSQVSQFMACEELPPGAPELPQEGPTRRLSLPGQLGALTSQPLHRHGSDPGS

Compound	hERG current change (%, negative = inhibition) at 10uM [%]
CCN1CCN(CCCNC(=O)CCc2nc(-c3ccc(OC)cc3)no2)CC1	-2.35
CSc1ccc(CCCCCCOC(=O)C(C)(C)C)cc1	3.95
COCCCNC(=O)CCn1c(=O)c2ccccc2n(CC(=O)Nc2ccccc2C)c1=O	9.98
CCOC(=O)N1CCC(NC(=O)c2cc(C(=O)NC3CCCC3)ccc2CO)CC1	12.9
CC(C)c1nc2cc(C(=O)N(C)Cc3ccc(F)cc3)ccc2o1	1.04
C=CCN(C(=O)CCC(=O)Nc1cc(C)on1)C(C(=O)NC1CCCC1)c1ccc(Cl)cc1 (centres unmarked)	-56.3
CCOC(=O)C1(Cc2cccc(Cl)c2)CCCN(C(=O)c2cnn(CC)c2)C1 (centres unmarked)	-6.39
COc1nc(N/N=C/c2cc3c(cc2Br)OCO3)nc(N2CCOCC2)n1	-27.8
CCCCSCCCNC(=S)Nc1ccccc1C	5.08
COc1ccc(S(=O)(=O)N2CCOCC2)cc1NC(=O)CC1CCCC1	-6.2
CC(=O)NC12CC3CC(C1)CC(C(=O)Nc1nc4ccc(S(C)(=O)=O)cc4s1)(C3)C2	-1.14
Cc1ccc(OCC(=O)N/N=C/c2ccncc2)cc1C	5.75
CNC(=O)NC(=O)COC(=O)c1n[nH]c2ccccc12	16.5
CN(C)CCOCCSc1ccc(Cl)cc1.O=C(O)C(=O)O	-37.3
O=C(CCN1CCCCO1)N1CCCC(Nc2cccc(F)c2)C1 (centres unmarked)	14
O=C(c1ccco1)N1CCN(C(c2ccc(Cl)cc2)c2nnnn2Cc2ccccc2)CC1 (centres unmarked)	-68.2
O=C(O)C1OC(C(=O)O)C2C1C(F)(F)C2(F)F (centres unmarked)	14.3
O=C(NCC1CCN(C(=O)c2ccc([N+](=O)[O-])cc2)CC1)C(=O)Nc1ccccc1	-36.8
O=C(CCCC(=O)N(CC(=O)NC1CCCC1)c1cccc(F)c1)Nc1ccccn1	4.77
CC(NC(=S)NC1CCCCC1)C(c1cccs1)N1CCOCC1 (centres unmarked)	-0.732
CC(=O)Nc1ccc(OCc2cccc([N+](=O)[O-])c2)cc1	8.84

Compound	hERG current change (%, negative = inhibition) at 10uM [%]
CCN1CCN(C(c2ccc(C(F)(F)F)cc2)c2ccc3cccnc3c2O)CC1 (centres unmarked)	-25.3
CCCn1c(SCC(=O)Nc2ccccc2-c2ccccc2)nnc1-c1ccoc1C	-26
CN(C)CCCNC(=O)/C(=C/c1ccc(-c2ccc([N+](=O)[O-])cc2)o1)NC(=O)c1ccccc1	-73.6
Cc1cc([N+](=O)[O-])nn1CC(=O)N/N=C/c1ccccc1F	-5.15
CCOc1cc(S(=O)(=O)N(CC)CC)ccc1Br	-11.8
COc1ccc(C(=O)CN2CCN(S(=O)(=O)c3cccc([N+](=O)[O-])c3)CC2)cc1	-112
COc1ccc(C)cc1NC(=O)CSCc1ccccc1C	-4
Cl.Oc1ccccc1Nc1nc(NCc2ccco2)c2ccccc2n1	-29.3
COc1ccc(-c2noc(CN(Cc3nccn3C)C(C)C)n2)cc1	-6.99
Cc1ccccc1-[n+]1c(-c2ccccc2)cc(-c2ccccc2)cc1-c1ccccc1.[O-][Cl+3]([O-])([O-])[O-]	-76.3
COc1ccccc1CN(C(=O)CNC(=O)c1ccco1)C(C(=O)NCC1CCCO1)c1ccccc1 (centres unmarked)	10
Cc1onc(-c2ccccc2)c1C(=O)NCc1ccc(Cl)cc1	13.8
Cc1cc(NCCCn2ccnc2)n2nc(C)c(-c3ccc(Cl)cc3)c2n1	-71.8
Cc1cc(C)c(C#N)c(N2CCSCC2)n1	4.36
O=C(OCn1ncc(Br)c(Br)c1=O)c1c(F)cccc1F	14.9
CC(=O)NS(=O)(=O)c1ccc(NC(=O)COc2ccc(C(=O)c3ccccc3)cc2)cc1	15.8
Cc1ccc2c(c1)N(CCC(=O)NCCCN1CCCC1)C(=O)C(C)O2 (centres unmarked)	22.4
CC1CCCC(N2CCN(C(=O)c3ccc([N+](=O)[O-])cc3)CC2)C1.O=C(O)C(=O)O (centres unmarked)	-71.9
O=C(OCc1nc2ccsc2c(=O)[nH]1)c1ccc(Cl)s1	-5.59
COc1ccccc1-c1ccc(SCC(=O)NC2CCCC2)nn1	-24.5
COc1ccc2c(=O)c3c(=O)n(CCc4ccccc4)c(C(C)C)nc3oc2c1	5.79

Compound	hERG current change (%, negative = inhibition) at 10uM [%]
O=S(=O)(c1cccc(-c2nnc(-c3cccnc3)o2)c1)N1CCCCC1	-25
O=C(CSc1ccccc1)N1CCCC(N2CCN(c3cccc(Cl)c3)CC2)C1 (centres unmarked)	-54.1
COc1ccc(C(=O)N/C(=C\c2ccc([N+](=O)[O-])cc2)C(=O)NC(CCSC)C(=O)O)cc1 (centres unmarked)	9.2
Cc1cccc(C)c1NC(=O)/C(C#N)=C/c1ccsc1	-13.2
O=C(OCC(=O)N1CCc2ccccc21)C1CCCN1S(=O)(=O)c1ccc(Cl)cc1 (centres unmarked)	-17.8
CCN(C(=O)COC(=O)C1CCN(S(=O)(=O)c2cccs2)CC1)c1ccccc1	22
Cc1cc(C)cc(NC(=O)CN2CCCN(S(=O)(=O)c3ccc(Br)s3)CC2)c1	-6.01
O=C(N/C(=C\c1ccc(Cl)cc1)C(=O)N1CCOCC1)c1ccc([N+](=O)[O-])cc1	-83
CCOCCCn1c(=NC(=O)c2cccs2)c(C#N)cc2c(=O)n3cccc(C)c3nc21	-74.1
COC(=O)CCC(=O)OC1(C)C(=O)C2=CN(Cc3ccc(OC)cc3)C(c3ccc(OC)cc3)=CC2=C(Br)C1=O (centres unmarked)	-58.7
COc1ccc(/C=N/NC(=O)CN2CCCC2)cc1	-14.8
O=C(CSc1ccc2nnc(-c3cccnc3)n2n1)NCc1ccco1	-44.3
O=C(c1ccccc1)N1CCN(c2ccc([N+](=O)[O-])c(N3CCOCC3)c2)CC1	-7.22
CN(C)CCN(Cc1ccccc1)C(=O)[C@H](Cc1ccccc1)N1C(=O)c2ccccc2C1=O	-30.1
O=C(CCn1nc(-c2ccc(Cl)cc2)ccc1=O)N1CCOCC1	-36.9
O=C(O)C(=O)O.c1ccc(CN2CCN(C(c3ccccc3)c3ccccc3)CC2)cc1	2.22
CC1CCN(S(=O)(=O)c2ccc3c(c2)N(CC(=O)NCCCN2CCCC(C)C2)C(=O)CO3)CC1 (centres unmarked)	-8.35
O=C(CN1CCN(S(=O)(=O)c2ccc(Cl)cc2)CC1)c1ccc(O)c(O)c1	-59.5
O=C(O)CCSc1nc2ccc(Br)cc2[nH]1	8.75
O=C1C2CC=C(Cl)CC2C(=O)N1CCC[n+]1cccc2ccccc21 (centres unmarked)	8.95
Cc1cccc(-n2c(O)c(C=NC3CCS(=O)(=O)C3)c3ccccc3c2=O)c1C (centres unmarked)	-54.1

Compound	hERG current change (%, negative = inhibition) at 10uM [%]
CCOc1ccc(NC(=O)Cn2cc(C(=O)CC)c3ccccc32)cc1	14.7
CN(C)S(=O)(=O)c1ccc(C(=O)OCC(=O)Nc2ccccc2OC(F)F)cc1	-5.82
COc1cccc(C(O)c2nc3ccccc3n2C)c1 (centres unmarked)	3.27
COc1ccc(C(=O)c2ccc([N+](=O)[O-])cc2Cl)cc1	-16.2
CCOC(=O)Cc1csc(NC(=O)C(NC(=O)C2CCC(C)CC2)C(C)C)n1 (centres unmarked)	23.5
O=C(CO/N=C/c1ccc(OC(F)F)cc1)NC1CCCCC1	-8.59
Nc1c(Cl)ncnc1N/N=C/c1ccc2ccccc2n1	-11.7
Cc1ccc(NC(=O)COc2coc(CN3CCN(Cc4ccccc4)CC3)cc2=O)cc1	-73.3
CCOc1ccc(S(=O)(=O)N2CCCCC2)cc1NC(=O)Cc1ccsc1	2.15
COCC(=O)Nc1nc2n(n1)C(c1ccccc1)CC(c1ccc(OC)cc1)N2 (centres unmarked)	-3.73
Cc1ccc(C2CCN(C(=S)NC3CCCCC3)C2)cc1 (centres unmarked)	-5.82
Cc1cccn2c(=O)c3cc(C(=O)NCCN4CCOCC4)c(=N)n(CCc4ccccc4)c3nc12	-75
Cc1cccc(-n2nc([N+](=O)[O-])c(N3CCN(C(=O)c4ccco4)CC3)[n+]2[O-])c1	-68.7
C=CCn1c(SCC(=O)Nc2cccc(S(=O)(=O)N(C)c3ccccc3)c2)nnc1C1CC1	-69.8
CC(=O)Nc1c(C(=O)C2CC2)oc2ccccc12	-7
CCCn1c(NC(=O)c2cccc(S(=O)(=O)N3CCCC3)c2)nc2ccccc21	-28.8
Oc1ccc(Nc2nc(-c3ccc(O)cc3)cs2)cc1	18.9
CCOc1ccc(NC(=S)N(CCOC)C2CCN(C(C)C)CC2)cc1	-29
CCOc1ccc(N=Cc2c(O)n(-c3ccc(C)c(C)c3)c(=O)[nH]c2=O)cc1	-1.8
Cc1ccc(Nc2nc(N)nc(CSc3ncccn3)n2)cc1	-18.7
